Screening data from PubChem.
Most compounds without a hit are left out; they make up all but 8% or so of the library.
MCF10A rerep – A quantitative high throughput screen for small molecules that induce DNA re-replication in MCF 10a normal breast cells; MCF 10A DNA re-replication, Hoechst nuclear intensity, 48 h; hit rate 2.9% among 350,000; Potency, µM (series often up to 46.1 µM), without a hit: at the highest dose activity, positive = re-replication, usual class: activators; note: % of control where 0% means no effect; nearly all actives have a fitted effect of over 50% in size
HT1080NT lethal – qHTS for induction of synthetic lethality in tumor cells producing 2HG: qHTS for the HT-1080-NT fibrosarcoma cell line; HT-1080-NT fibrosarcoma viability, CellTiter-Glo ATP luminescence, 48 h; Potency, µM (doses to about 46.1 µM), for inactives: at the top dose activity, negative = less viability, usual class: cytotoxic; hit rate 1.6% among 360,000; AID 686970, 2013;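 note: NT is the 2HG producing partner of a matched IDH1 knockdown line; 0% = DMSO-treated cells and -100% = media-only wells without cells; nearly all actives have a fitted effect of over 55% in size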
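750 cells/well, RPMI + 5% FBS; 2 h settle, compound pin-transfer, 48 h at 37 degrees C. CellTiter-Glo 10 min RT, luminescence. Normalized to DMSO and media-only wells.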
SW480 rereplic – A quantitative high throughput screen for small molecules that induce DNA re-replication in SW480 colon adenocarcinoma cells. SW480 DNA re-replication, Hoechst DNA content imaging, 48 h. hit rate 1.8% among 340,000. AID 624297, 2012. Potency, µM (top dose mostly 46.1 µM), inactives show at the top dose re-replication activation, hits mostly activators; note: % of control where 0% means no effect; nearly all actives have a fitted effect of over 55% in size
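First, 250 cells per well were seeded. Next, compound or vehicle (23 nL) was pinned in, plates sat 48 hr at 37 C. Finally Hoechst was added for 40 min before fluorescence scanning.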
KB-3-1 cytotox – qHTS assay for MDR1-selective chemotherapeutics: Primary screen using the parental adenocarcinoma cell KB-3-1; Potency, µM (doses to about 46.1 µM), hits mostly cytotoxic; KB-3-1 viability, CellTiter-Glo ATP luminescence, 72 h; hit rate 1.4% among 400,000; note: % is set by controls: 0 for no effect and ±100 for the full control effect; nearly all actives have a fitted effect of over 60% in size
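Cells are dispensed, compounds pinned in, plates held at 37 °C for 72 h, then CellTiter-Glo is added and luminescence read after 10 minutes. Cell line: parental KB-3-1 in phenol-red-free DMEM, 10% FBS.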
HT1080 IDH1KD tx – qHTS for induction of synthetic lethality in tumor cells producing 2HG: qHTS for the HT-1080-IDH1KD cell line. HT-1080 IDH1 knockdown viability, ATP luminescence, 48 h. Potency, µM (series often up to 46.1 µM), for the others: at the highest dose activity, negative = toxicity, usual class: cytotoxic. hit rate 2% among 360,000. AID 686971, 2013;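 note: 0% = DMSO wells and -100% = cell-free medium wells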
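Assay cells: HT-1080 with IDH1 knockdown, 750 per well, RPMI/5% FBS. Exposure: 48 h at 37 °C following 2 h pre-incubation. Read: CellTiter-Glo luminescence; fitted concentration-response, curve class assigned.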
KB-V1 cytotox – qHTS assay for MDR1-selective chemotherapeutics: Primary screen using the drug-selected MDR subline cells KB-V1; Potency, µM (series often up to 46.1 µM), hits mostly cytotoxic; hit rate 3.4% among 400,000; KB-V1 MDR cells viability, CellTiter-Glo, 72 h; AID 1347076, 2019; note: % is set by controls: 0 for no effect and ±100 for the full control effect; nearly all actives have a fitted effect of over 60% in size
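Compound-treated KB-V1 multidrug-resistant cells, 72 h, 37 degrees C; viability by CellTiter-Glo. Fitted qHTS curves give the values.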
* hit, by the source's call; [ ] = another dose, or the depositor's remark. Calls come from the whole dose curve; as a rule, active = well fitted curve in the direction sought with a large enough effect; inconclusive = small, poorly fitted or top-dose-only effect, or another doubt; inactive = no such curve, though single readings can be large; an effect the other way counts as inactive or inconclusive. Potency is the fitted concentration of half-maximal effect.

CCN1C(=O)CC(C(C)C)N(C2CCCC2)c2nc(Nc3ccc(C(=O)NC4CCN(C)CC4)cc3OC)ncc21 (stereo unspecified) was read as MCF10A rerep inconclusive, HT1080NT lethal -22%, SW480 rereplic 1%[9.22 µM], KB-3-1 cytotox inconclusive, HT1080 IDH1KD tx -22% and KB-V1 cytotox inconclusive.
For Cc1ccc(S(=O)(=O)Nc2cccc(C(=O)NCC(c3ccco3)N3CCCC3)c2)cc1F (stereo unspecified) the results were MCF10A rerep 21%, HT1080NT lethal inconclusive, SW480 rereplic 23µM*, KB-3-1 cytotox inconclusive, HT1080 IDH1KD tx -5% and KB-V1 cytotox inconclusive.
Screening CCCn1ncc(CN2CCC(C(=O)Nc3cccc(-c4cccc(F)c4)c3)CC2)c1C returned MCF10A rerep inconclusive, HT1080NT lethal 21µM*, SW480 rereplic inconclusive, KB-3-1 cytotox inconclusive, HT1080 IDH1KD tx inconclusive and KB-V1 cytotox inactive.
For O=C(N/N=C/c1ccc2ncccc2c1)c1cc(-c2cccs2)nc2ccccc12 the results were MCF10A rerep 5.8µM*, HT1080NT lethal 27%, SW480 rereplic 12%, KB-3-1 cytotox inconclusive, HT1080 IDH1KD tx 0% and KB-V1 cytotox inconclusive.
`Cc1ccccc1C(=NC(=O)c1ccccc1)c1ccccc1` gave MCF10A rerep -1%, HT1080NT lethal -1%, SW480 rereplic 17%, KB-3-1 cytotox inactive, HT1080 IDH1KD tx -3% and KB-V1 cytotox inactive.
C=CCNC(=O)C1CCN(C(=O)c2ccc(-c3ccccc3)cc2)CC1 was read as MCF10A rerep 0%, HT1080NT lethal 13%, SW480 rereplic 6%, KB-3-1 cytotox inactive, HT1080 IDH1KD tx 8% and KB-V1 cytotox inactive.
Screening CCCCNC(=O)NS(=O)(=O)c1ccc(NS(=O)(=O)c2ccccc2)cc1 returned MCF10A rerep -2%, HT1080NT lethal 0%, SW480 rereplic 1%, KB-3-1 cytotox inactive, HT1080 IDH1KD tx -3% and KB-V1 cytotox inactive.
For O=S(=O)(c1ccc(Br)cc1)c1cnc2ccccc2n1 the results were MCF10A rerep inconclusive, HT1080NT lethal inconclusive, SW480 rereplic 18µM*, KB-3-1 cytotox inactive, HT1080 IDH1KD tx inconclusive and KB-V1 cytotox inactive.
For NC(=O)COc1ccc(S(=O)(=O)N2CCCC2)cc1 the results were HT1080NT lethal 0%, KB-3-1 cytotox inconclusive, HT1080 IDH1KD tx 3% and KB-V1 cytotox inconclusive.
`COc1ccc(N(Cc2cc3cccc(C)c3[nH]c2=O)S(=O)(=O)c2ccc(Cl)cc2)cc1` gave MCF10A rerep -2%, HT1080NT lethal 1%, SW480 rereplic -17%, KB-3-1 cytotox inactive, HT1080 IDH1KD tx 2% and KB-V1 cytotox inactive.
O=C1NC(Cc2ccccc2)c2nc3cc(F)c(F)cc3c(=O)n2-c2cc3ccccc3cc21 (stereo unspecified) was read as HT1080NT lethal inconclusive, KB-3-1 cytotox 15µM*, HT1080 IDH1KD tx inconclusive and KB-V1 cytotox inconclusive.
N#C/C(=N\Nc1cccc([N+](=O)[O-])c1)C(=O)c1ccc(Br)cc1 was read as MCF10A rerep inconclusive, HT1080NT lethal 5.8µM*, SW480 rereplic 5%, KB-3-1 cytotox 3.7µM*, HT1080 IDH1KD tx 2.6µM* and KB-V1 cytotox 1.5µM*.
Screening C/C(=N\N=C1/SC(CC(=O)O)C(=O)N1c1ccccc1)c1ccc(C)cc1 (stereo unspecified) returned MCF10A rerep 10%, HT1080NT lethal 3%, SW480 rereplic -2%, KB-3-1 cytotox inactive, HT1080 IDH1KD tx -1% and KB-V1 cytotox inactive.
Cn1cnnc1SCc1ccc(C(=O)N/N=C(\CCC(=O)O)c2ccc(C(C)(C)C)cc2)cc1 was read as MCF10A rerep -9%, HT1080NT lethal 1%, SW480 rereplic -4%, KB-3-1 cytotox inactive, HT1080 IDH1KD tx 4% and KB-V1 cytotox inactive.
Screening CCOC(=O)C1=CC[C@@H](c2ccccc2Cl)N(S(=O)(=O)c2ccc(C)cc2)[C@H]1C(=O)OCC returned MCF10A rerep 4%, HT1080NT lethal -2%, SW480 rereplic 0%, KB-3-1 cytotox inconclusive, HT1080 IDH1KD tx -12% and KB-V1 cytotox 16µM*.
For CC(C)(C)c1ccc(C(=O)NN2CCOCC2)cc1 the results were MCF10A rerep -2%, HT1080NT lethal 12%, SW480 rereplic 7%, KB-3-1 cytotox inactive, HT1080 IDH1KD tx 15% and KB-V1 cytotox inactive.
O=C(Nc1ccc(Cl)c(Cl)c1)Nn1cnnc1 was read as MCF10A rerep -27%, HT1080NT lethal -19%, SW480 rereplic -88%[1.84 µM], KB-3-1 cytotox inactive, HT1080 IDH1KD tx -9% and KB-V1 cytotox inactive.
Screening CC(C)(C)C(=O)Nc1ccc2c(c1)C(=O)C(=O)c1ccccc1-2 returned HT1080NT lethal 0.79µM* and HT1080 IDH1KD tx 0.79µM*.
CCN(CC)c1ccc(/C=N/NC(=O)c2cccc(S(=O)(=O)Nc3ccccc3OC)c2)cc1 was read as MCF10A rerep 16µM*, HT1080NT lethal -24%, SW480 rereplic 2%, KB-3-1 cytotox inactive, HT1080 IDH1KD tx inconclusive and KB-V1 cytotox inactive.
`CCOC(=O)c1cnc(NCc2ccccc2)nc1C` gave MCF10A rerep 10%, HT1080NT lethal 9%, SW480 rereplic -18%, KB-3-1 cytotox inconclusive, HT1080 IDH1KD tx 10% and KB-V1 cytotox inactive.
For CC(=O)O[C@H]1C(=O)[C@@]2(C)[C@H]([C@H](OC(=O)c3ccccc3)[C@]3(O)C[C@H](OC(=O)[C@H](O)C(NC(=O)c4ccccc4)c4ccccc4)C(C)=C1C3(C)C)[C@]1(OC(C)=O)CO[C@@H]1C[C@@H]2O (stereo partly specified) the results were MCF10A rerep inconclusive, HT1080NT lethal inconclusive, SW480 rereplic 0.065µM*, KB-3-1 cytotox 0.0092µM*, HT1080 IDH1KD tx 0.0092µM* and KB-V1 cytotox inconclusive.
COCCn1c(C)nnc1SCC(=O)Nc1ccccc1[N+](=O)[O-] was read as MCF10A rerep -5%, HT1080NT lethal 2%, SW480 rereplic -6%, KB-3-1 cytotox inconclusive, HT1080 IDH1KD tx 7% and KB-V1 cytotox inactive.
For CCCCCCc1cc2cc(-c3nnc(-c4ccccc4O)o3)c(=O)oc2cc1O the results were MCF10A rerep 0.73µM*, HT1080NT lethal -2%, SW480 rereplic 2.3µM*, KB-3-1 cytotox inconclusive, HT1080 IDH1KD tx 0% and KB-V1 cytotox 13µM*.
COc1cccc(C(=O)Nc2ccc3oc(-c4cccc5c(Br)cccc45)nc3c2)c1 was read as KB-3-1 cytotox inactive and KB-V1 cytotox inconclusive.
For N#CCCN(C(=O)COC(=O)c1cccc(S(=O)(=O)N2CCCCCC2)c1)c1ccc(F)cc1 the results were MCF10A rerep 0%, HT1080NT lethal -2%, SW480 rereplic -2%, KB-3-1 cytotox inactive, HT1080 IDH1KD tx 15% and KB-V1 cytotox 13µM*.
